High-throughput results: PubChem, several laboratories
An excerpt weighted towards active compounds, which were near 3.1% of everything screened.
MEKK3 PB1 HTS = raises or lowers MEK5 binding to the human MEKK3 PB1 domain. Q99759. bead-based flow cytometry, Alexa488-MEK5 binding to MEKK3; actives lie on both sides; 0 = blocked by unlabeled MEK5, 100 = vehicle. binding response (% of control), % at 10 µM. 290,000 tested, 1.4% active;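 active = binding response more than 3 SD above or below the average of its plate-row segment, actives on both sides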;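 also: Alexa488 bead fluorescence after subtracting the streptavidin-only scavenger bead signal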
MEKK2 mut-MEK5 = signal of MEK5 binding to mutant human MEKK2 PB1 domain; bead flow cytometry, Alexa488-MEK5 binding to MEKK2 mutant; percent response, % at 10 µM; 290,000 tested, 0.35% active; in the data active = percent response above about 24%, passing the limit was not always enough
PREPL inhibitor = inhibitors of human prolyl oligopeptidase-like enzyme PREPL; Q4J6C6; recombinant PREPL, fluorescence polarization activity-based probe; inhibition, % at 5.96 µM; 320,000 tested, 0.68% active; AID 2751; in the data active = inhibition above about 43%
Target sequence (Q4J6C6 whole entry, looked up): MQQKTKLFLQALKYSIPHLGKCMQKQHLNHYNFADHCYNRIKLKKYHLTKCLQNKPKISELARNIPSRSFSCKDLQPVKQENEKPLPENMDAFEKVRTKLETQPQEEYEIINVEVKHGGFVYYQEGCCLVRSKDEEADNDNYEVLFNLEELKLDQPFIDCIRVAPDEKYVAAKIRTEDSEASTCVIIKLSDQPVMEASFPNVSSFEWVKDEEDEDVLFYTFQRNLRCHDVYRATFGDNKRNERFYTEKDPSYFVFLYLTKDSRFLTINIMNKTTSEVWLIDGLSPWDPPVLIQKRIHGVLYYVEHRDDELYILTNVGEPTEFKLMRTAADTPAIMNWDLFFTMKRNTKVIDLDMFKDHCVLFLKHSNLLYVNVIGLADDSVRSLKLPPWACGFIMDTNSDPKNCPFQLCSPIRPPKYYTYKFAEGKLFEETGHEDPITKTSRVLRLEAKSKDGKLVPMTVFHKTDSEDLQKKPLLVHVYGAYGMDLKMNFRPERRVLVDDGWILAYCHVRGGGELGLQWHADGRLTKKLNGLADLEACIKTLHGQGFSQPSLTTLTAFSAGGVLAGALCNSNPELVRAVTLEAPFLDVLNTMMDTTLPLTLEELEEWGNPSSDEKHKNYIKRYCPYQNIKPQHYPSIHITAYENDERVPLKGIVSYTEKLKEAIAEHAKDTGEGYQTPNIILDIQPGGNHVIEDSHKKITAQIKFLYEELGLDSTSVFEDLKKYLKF
ATG4B inhibitor = blocks human ATG4B protease cleavage of LC3 substrate. Q9Y4P1. ATG4B cleavage of LC3-PLA2, NBD-HPC fluorescence, 1 h. inhibition, % at 8.33 µM. 340,000 tested, 0.51% active; in the data active = inhibition above about 40%
UBC13 inh = blocks human UBC13 polyubiquitin chain formation. P61088. TR-FRET. inhibition, % at 20 µM. 330,000 tested, 0.47% active. AID 485273; in the data active = inhibition above about 45%, passing the limit was not always enough
MEKK2wt PB1 HTS = raises or lowers MEK5 binding to wildtype human MEKK2 PB1 domain; bead flow cytometry, Alexa488-MEK5 binding to MEKK2 WT; actives lie on both sides; binding response (% of control), % at 10 µM; 290,000 tested, 1.1% active; Q9Y2U5; in the data active = binding response below about 67% or above about 130%
MEKK2wt confirm = raises or lowers MEK5 binding to wildtype human MEKK2, retest; shares compounds with MEKK3 PB1 HTS; bead flow cytometry, Alexa488-MEK5 binding to MEKK2 WT; actives lie on both sides; binding response (% of control), % at 10 µM; 5,900 tested, 2.4% active; in the data active = binding response below about 16% or above about 210%; inactive = in between
MEKK2mut-MEK5 = signal of MEK5 binding to mutant human MEKK2, retest | percent response, % at 10 µM | bead flow cytometry, Alexa488-MEK5 binding to MEKK2 mutant | 5,900 tested, 2% active | shares compounds with MEKK3 PB1 HTS; in the data active = percent response mostly above about 71%, no sharp cut-off; inactive = mostly below about 38%;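 also: higher means compound restores mutant binding toward wildtype level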
MEKK3 confirm = MEKK3-MEK5 PB1 inhibition, single concentration confirmation. shares compounds with MEKK3 PB1 HTS. bead flow cytometry, Alexa488-MEK5 binding to MEKK3; hits give low values. binding response (% of control), % at 10 µM. 5,900 tested, 1.8% active. AID 1894;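 active = binding response below 72% of control, or above a set upper limit, though filed actives all read lower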;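 also: lower values mean stronger disruption of MEK5 binding to MEKK3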
Casp3 UBC13 ctr = caspase-3 inhibition (UBC13 counter-screen); Recombinant caspase-3, Caspase-Glo 3/7 luminescence, 60 min; shares compounds with UBC13 inh; 1,400 tested, 4% active; inhibition, % at 20 µM;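 active = mean inhibition across replicates above about 26%, limit read from the data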
UBC13 conf = human UBC13 polyubiquitin inhibition, confirmed. shares compounds with UBC13 inh. UBC13 polyubiquitination, TR-FRET, biochemical. inhibition, % at 10 µM. 1,400 tested, 68% active. AID 488859; in the data active = inhibition above about 45%
Of the large screens only hits and unclear results are named; the others gave an inactive call (follow-up assays come after a bar, where shown); [ ] = another dose, or the depositor's remark.

NC1=NC[C@@H](Cc2ccc(O)cc2)N1CCCCC1CCCCC1	UBC13 inh 66, MEKK2wt PB1 HTS 134 | MEKK2wt confirm inactive | MEKK2mut-MEK5 inactive | MEKK3 confirm inactive | Casp3 UBC13 ctr inactive | UBC13 conf inactive
CCCn1c(N)c(N2CCCCC2)c(=O)n(CC(=O)Nc2ccccc2C(F)(F)F)c1=O	none (no result: MEKK3 PB1 HTS, MEKK2 mut-MEK5, MEKK2wt PB1 HTS)
CCCCCc1cc(=O)oc2c(C(CCN(CC)CC)c3cc(OC)c(OC)c(OC)c3)c(OC)cc(OC)c12 (stereo not given)	MEKK2 mut-MEK5 34, UBC13 inh 85, MEKK2wt PB1 HTS 218 | MEKK2wt confirm inactive | MEKK2mut-MEK5 inactive | MEKK3 confirm inactive | Casp3 UBC13 ctr inactive | UBC13 conf 73
CCCCCCCCCCOC(=O)Cn1c(COc2ccccc2C)[n+](C)c2ccccc21	MEKK2 mut-MEK5 141, UBC13 inh 45, MEKK2wt PB1 HTS 293 | MEKK2wt confirm 254 | MEKK2mut-MEK5 150 | MEKK3 confirm inactive | Casp3 UBC13 ctr inactive | UBC13 conf inactive
CC1CCCN(CCCOc2ccc(Cl)cc2Br)C1 (stereo not given)	none
CCOC(=O)c1c(C)[nH]c(C)c1S(=O)(=O)NCc1ccccc1C	none
CC(C)N1CCc2c(sc(NC(=O)c3ccc(S(=O)(=O)N4CCc5ccccc54)cc3)c2C(N)=O)C1	MEKK2 mut-MEK5 56, UBC13 inh 50, MEKK2wt PB1 HTS 196 | MEKK2wt confirm inactive | MEKK2mut-MEK5 inactive | MEKK3 confirm inactive | Casp3 UBC13 ctr inactive | UBC13 conf inactive
CCCCCCCCCCOC(=O)Cn1c(COc2ccc(OC)cc2)[n+](C)c2ccccc21	MEKK2 mut-MEK5 80, UBC13 inh 63, MEKK2wt PB1 HTS 256 | MEKK2wt confirm 266 | MEKK2mut-MEK5 79 | MEKK3 confirm inactive | Casp3 UBC13 ctr inactive | UBC13 conf 81
COc1ccc(C[C@@H]2CN3C(=NC[C@@H]3Cc3ccc(O)cc3)N2C[C@H](C)NC(=O)CCC2CCCCC2)cc1	MEKK3 PB1 HTS 1.0[inhibitor], UBC13 inh 56, MEKK2wt PB1 HTS 135 | MEKK2wt confirm inactive | MEKK2mut-MEK5 inactive | MEKK3 confirm inactive | Casp3 UBC13 ctr inactive | UBC13 conf inactive
O=C(CCC1CCCCC1)NCCN1C2=NC[C@H](Cc3ccccc3)N2C[C@H]1Cc1ccc(O)cc1	UBC13 inh 65, MEKK2wt PB1 HTS 163 | MEKK2wt confirm inactive | MEKK2mut-MEK5 89 | MEKK3 confirm inactive | Casp3 UBC13 ctr inactive | UBC13 conf 60
COc1cc(OC)c2c(-c3ccccc3)cc(=O)oc2c1C(CCN1CCCC1)c1ccc2c(c1)OCO2 (stereo not given)	MEKK3 PB1 HTS 128, UBC13 inh 52, MEKK2wt PB1 HTS 175 | MEKK2wt confirm inactive | MEKK2mut-MEK5 inactive | MEKK3 confirm inactive | Casp3 UBC13 ctr inactive | UBC13 conf inactive
Cc1cc(C)nc(SCc2ccc(C(=O)NN=C3C4CC5CC(C4)CC3C5)cc2)n1	none
